# Assay results from PubChem BioAssay (Tox21).
# A number with no mark means an inactive call. Entries that show only a call come without a potency. Active and inactive are the calls of the source. The call rests on the fitted dose curve; in most records, active means well fitted curve in the direction sought with a large enough effect in the repeat runs; inconclusive means weak or mixed curves; inactive means flat fitted curve, though single readings scatter.
# Assay: qHTS assay to test for compound auto fluorescence at 590 nm (red) in HEK293 cell free culture (AID 720683)
# Conditions: cell-free medium autofluorescence, Ex540/Em590 red; series mostly up to 91.3 µM
# Method in brief: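 Tox21 10K library compounds were pinned into cell-free DMEM with 10% FBS and fluorescence was read at excitation 540 nm. Activity is expressed as Rose Bengal sodium equivalency.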
# Potency means the concentration at half of the fitted maximal effect; tags describe the fitted curve by direction and shape or compound fluorescence and quenching.
Compound,Potency,"fluorescence, % of fluorescent control"
CCCCNS(=O)(=O)c1ccc(C)cc1,inactive,
CCCCCCCCCCCCCC[N+](C)(C)C,inactive,
O=C(Oc1ccccc1)Oc1ccccc1,inactive,
OC1CCCc2ccccc21 (configuration not stated),inactive,
OC[C@H]1O[C@H](O[C@H]2O[C@H](CO)[C@@H](O)[C@H](O)[C@H]2O)[C@H](O)[C@@H](O)[C@@H]1O,inactive,
CC(C)CCCCCOC(=O)CCS,inactive,
CCC(COC(=O)CCS)(COC(=O)CCS)COC(=O)CCS,inactive,
COC(=O)Nc1nc2ccc(C(=O)c3ccccc3)cc2[nH]1,,0.0057% [at 18.6 µM]
CC(=O)OCC=C(C)C,inactive,
CCCCCCOC(=O)C(C)CC (configuration not stated),inactive,
COC(=O)c1ccccc1C,inactive,
CN(C)Cc1cc(C(C)(C)C)c(O)c(C(C)(C)C)c1,inactive,
CC/C=C\CCCCCO,inactive,
Cc1ccc(N/N=c2\c(=O)cc/c(=N\Nc3ccc(S(=O)(=O)O)cc3)c2=O)c(C)c1,inactive,
O=C(/C=C/c1ccccc1)OC/C=C/c1ccccc1,inactive,
CCC(=O)OC(=O)CC,inactive,
COc1cc(S(=O)(=O)O)c(C)cc1N=Nc1c(O)ccc2cc(S(=O)(=O)O)ccc12,inactive,
O=[N+]([O-])c1cccc(C(F)(F)F)c1,inactive,
CCO[Si](OCC)(OCC)OCC,inactive,

Compound,Potency,"fluorescence, % of fluorescent control"
Cc1ccc(-c2ccccc2)cc1,inactive,
ClCCl,inactive,
CN1CCCCC1CCN1c2ccccc2Sc2ccc(S(C)=O)cc21 (configuration not stated),inactive,
C[Si](Cl)(c1ccccc1)c1ccccc1,inactive,
NC(=S)NC(N)=S,inactive,
O=C(O)[C@H](O)[C@@H](O)[C@H](O[C@@H]1O[C@H](CO)[C@H](O)[C@H](O)[C@H]1O)[C@H](O)CO,,-0.292% [at 18.6 µM]
CCCCN(CCCC)CC(O)c1cc(Cl)cc2c1-c1ccc(Cl)cc1/C2=C/c1ccc(Cl)cc1 (configuration not stated),inactive,
CCCCCc1ccc(Cl)cc1,inactive,
C=Cc1cccc(C)c1,inactive,
CC(C)OC(=O)C(O)(CC(=O)O)CC(=O)O,inactive,
Clc1nnc(Cl)c2ccccc12,inactive,
[Cl][Pt-2]([Cl])([Cl])[Cl],inactive,
O=S(=O)(O)c1ccc(N=Nc2c(O)ccc3ccccc23)cc1,inactive,
CCOC(=O)NNc1ccc(N(CC)CC(C)O)nn1 (configuration not stated),inactive,
CC(C)(C)C1CCC(=O)CC1,inactive,
C1CCC(SSC2CCCCC2)CC1,inactive,
CCN(CC)c1ccc2c(-c3ccc(S(=O)(=O)O)cc3S(=O)(=O)[O-])c3ccc(=[N+](CC)CC)cc-3oc2c1,0.794 µM [fluorescent] (active),
COc1ccc(NC(=O)CC(C)=O)cc1,inactive,
